The full ranking holds about 5,400 compounds; the median of “IFI” is about 2, and the highest 2% start at about 22. Only a selection was taken, and the highest values are over-represented in it overall.

A short description of this test: NOVARTIS: Inhibition Frequency Index (IFI) - the number of HTS assays where a compound showed > 50% inhibition/induction, expressed as a percentage of the number of assays in which the compound was tested. It counts as functional.
In turn, `C1=C(c2ccc(CN3CCCCC3)cc2)N2CCN=C2c2ccccc21` gave an IFI of 2.98%. In the case of `Cc1oc2c(c1C(=O)NCc1cccnc1)C(=O)c1ccccc1C2=O` it was 17.5%; in that of `Cc1ccn(CC(=O)N2CCOc3c(cc(-c4csc5ccccc45)cc3OCCc3ccccn3)C2)n1`, 4%. Regarding `COc1ccc(-c2c[n+](CC(=O)c3ccc(Cl)cc3)c3n2CCC3)cc1`, the IFI stood at 5%. Regarding `CCOC(=O)C1=C(C)NC2=C(C(=O)C(C(=O)OCC)C(c3ccccc3OC)C2)C1c1sccc1C` (centres undefined), the IFI is 3.49%. Turning to `CC(=O)Nc1ccc(-c2nc(-c3ccc(Oc4ccc(-c5[nH]c(-c6ccc(NC(C)=O)cc6)nc5-c5ccccc5)cc4)cc3)c(-c3ccccc3)[nH]2)cc1`, the IFI turned out to be 1.54%. As to `COc1cc(C(=O)NC2CC3CCC(C2)N3C2CC2)cc(OC)c1OC` (centres undefined), the IFI stood at 0%.

With `c1ccc(Oc2ccc(Nc3nc4nonc4nc3Nc3ccc(Oc4ccccc4)cc3)cc2)cc1`, the IFI is 0%.

On to `CC[n+]1c(/C=C/c2ccc(Cl)cc2)ccc2ccccc21`, for which the IFI was determined as 4.84%. As for `CCCCNC(=O)c1nn(-c2ccc(OC)cc2)c(=O)c2ccccc12`, the IFI turned out to be 2.35%.

On to `O=C(C[n+]1cc(-c2ccccc2)n2c1CCC2)c1ccc(C2CCCCC2)cc1`, for which the IFI was 12.5%.

In turn, `COc1ccc2c(c1)C(C)=CC(C)(C)N2C(=O)CSc1nnc(-c2ccc(C)cc2)o1` registered an IFI of 0%. In the case of `COc1ccc(-c2nc(NC(=O)CS(=O)(=O)c3ccccc3)sc2C)cc1`, the IFI turned out to be 0%. For `CCN1/C(=C/C=C/C2=[N+](C)c3ccc(C)cc3C2(C)C)C=Cc2ccccc21`, the IFI amounted to 28.6%. `CC1C/C(=C/c2ccncc2)C(=O)/C(=C/c2ccncc2)C1` (centres undefined) had an IFI of 33.3%.

As to `Oc1ccc(-c2cncc(NCc3ccccc3)n2)cc1`, the IFI worked out at 0%. In the case of `CCN(CC)c1scc(-c2ccc(Br)cc2)[s+]1`, the IFI came out at 7.69%. As for `Clc1ccc(-c2c[n+](-c3ccccc3)c3n2CCS3)cc1`, the IFI was 0.725%.

The compound `CN(/C=C/C1=[N+](C)c2ccc(Cl)cc2C1(C)C)c1ccccc1` yielded an IFI of 0%.

Regarding `COc1ccc(C2=C(c3ccc(OC)cc3)C3(c4ccccc4)C(=O)C2(c2ccccc2)C2C(=O)N(c4ccc(F)cc4)C(=O)C23)cc1` (centres undefined), the IFI is 0%. Turning to `CC(C)CC[n+]1ccccc1C=Cc1ccc(N(C)C)cc1`, the IFI worked out at 15.4%.

In the case of `CCN(CC)c1ccc(C=NNC(=O)c2ccc(Nc3nc(-c4ccccc4)cs3)cc2)c(O)c1`, the IFI is 27.3%.

For the compound `COc1cc2c(-c3cc(Br)ccc3O)nc3c(c(-c4ccccc4)nn3-c3ccccc3)c2cc1OC`, the IFI is 3.03%. In the case of `CCN1C(=Cc2sc3ccccc3[n+]2C)C=Cc2ccc(C)cc21` it was 23.8%. Regarding `Cc1ccc(S(=O)(=O)N=C2C=C(Sc3nc4ccccc4[nH]3)C(=O)c3ccccc32)cc1`, the IFI came to 12.7%. In the case of `CC[n+]1c(C=C2C=CN(c3ccc(Cl)cc3)C=C2)ccc2ccccc21` it was 15.4%; in that of `Cc1oc2c(c1C(=O)NC1CCS(=O)(=O)C1)C(=O)c1ccccc1C2=O` (centres undefined), 29.7%. The compound `CN[C@H]1C[C@@H]2O[C@](C)([C@H]1O)n1c3ccccc3c3c4c(c5c6ccccc6n2c5c31)C(=O)NC4` returned an IFI of 46.2%. In the case of `Oc1ccccc1-c1nc2sc(-c3ccccc3O)nc2s1` it was 11%; in that of `CCOC(=O)C1=C(CC)NC2=C(C(=O)CC(C)(C)C2)C1c1ccccc1F` (centres undefined), 4.6%. The compound `O=C(CSc1oc(-c2ccc(Cl)cc2)nc1[P+](c1ccccc1)(c1ccccc1)c1ccccc1)c1ccccc1` displayed an IFI of 21.4%. `O=C(Nc1nc(-c2ccccc2)cs1)c1ccccc1O` returned an IFI of 9.79%. For `CCN1/C(=C\C=C\C2=[N+](C)c3ccccc3C2(C)C)N(c2ccccc2)c2ccccc21`, the IFI came to 28.6%. For `CCc1c2ccc(C)n2cc[n+]1CC`, the IFI was 6.02%. `CC[n+]1c(/C=C/N(C)c2ccccc2)sc(-c2ccccc2)c1-c1ccccc1` returned an IFI of 14.3%. Compound `O=c1cc(NC2CCN(CCCc3ccccc3)CC2)c2cc(Cl)ccc2o1` displayed an IFI of 0%. `CCOC(=O)c1ccc(NCc2c(C)[nH]c(C(=O)OCC)c2C)cc1` registered an IFI of 0%. In the case of `Cc1ccc(-c2cc(C(=O)OCC(=O)c3cccc([N+](=O)[O-])c3)c3cc(C)ccc3n2)cc1` it was 0%; in that of `Cc1ccc(C=Cc2ccc(N(C)C)cc2)[n+](C)c1`, 15.4%; in that of `CCN1/C(=C/c2cccc[n+]2C)Sc2ccc(OC)cc21`, 15.4%. For the compound `CC(NCc1ccccc1)c1cc(Cl)ccc1O` (centres undefined), the IFI worked out at 0%. Compound `O=C(C[n+]1cc(-c2ccc(Cl)cc2)n2c1CCC2)c1ccc(C2CCCCC2)cc1` registered an IFI of 27.5%. In the case of `COc1cc2nc(N3CCN(c4nc(N)c5cc(OC)c(OC)cc5n4)CC3)nc(N)c2cc1OC`, the IFI amounted to 23.1%. In the case of `COc1ccc(/C=C/c2nc(=O)c3ccccc3o2)cc1` it was 0%. `COc1ccc2c(c1)C(C)(CC#N)C(=O)N2C` (centres undefined): the IFI was 1.51%. For the compound `FC(F)(F)c1cccc(Nc2nc3nonc3nc2Nc2ccc(Br)cc2)c1`, the IFI was 22.2%. Turning to `CC1CNC2C(C)C3C(CC4C5CCC6CC(N)CCC6(C)C5CCC43C)OC2(O)C1` (centres undefined), the IFI came out at 5.26%.

With `CCN(CC)c1ccc(/C=C(/C#N)c2nc3ccccc3[nH]2)o1`, the IFI was determined as 7.69%. `Cc1cc(S(=O)(=O)NC(Cc2ccc([N+](=O)[O-])cc2)C(=O)O)c(Cl)cc1Cl` (centres undefined) registered an IFI of 1.03%. Take `FC(F)(F)c1cccc(Nc2nc3nonc3nc2Nc2ccc(Cl)cc2)c1`: the IFI worked out at 22.7%.

For `c1ccc(-c2cc(N3CCOCC3)nc(-c3ccccn3)n2)nc1`, the IFI turned out to be 15.4%.

`Cc1ccc(S(=O)(=O)N=C2C=C(Sc3nnc[nH]3)C(=O)c3ccccc32)cc1` registered an IFI of 25%. Compound `CCN1CCN(c2cc(C)c3cc(NC(=O)c4ccc(F)c([N+](=O)[O-])c4)ccc3n2)CC1` returned an IFI of 6.67%. In the case of `CC(C)(C)c1ccc(CNC(=O)C(Cc2ccc(O)cc2)c2ccccc2)cc1` (centres undefined) it was 0%. `CCOC(=O)c1c(C)[n+](-c2ccc(C)cc2)c(CC)c2cc(OC)c(OC)cc12` displayed an IFI of 2.29%. `COc1cccc2c1C(=O)C1C(O)=C3C(=C(O)C1C2=O)CC(O)(C(C)=NN=C1CC(C)(C)N(O)C(C)(C)C1)CC3OC1CC(C)(N)C(O)CO1` (centres undefined) displayed an IFI of 21.4%. In turn, `Cc1ccc(C)c(S(=O)(=O)N=C2C=C(SCC(=O)O)C(=O)c3ccccc32)c1` showed an IFI of 6.25%. As to `CCN1/C(=C/c2cccc[n+]2C)C=Cc2cc(C)ccc21`, the IFI is 15.4%. Consider `CCN1/C(=C/C=C/c2sc3ccccc3[n+]2CC)Sc2ccccc21`, for which the IFI is 21.7%. As for `Clc1ccc(Nc2nc3nonc3nc2Nc2ccc(Cl)c(Cl)c2)cc1Cl`, the IFI came to 7.14%. In turn, `CC[n+]1c(/C=C(C)/C=C2\Sc3ccccc3N2CCO)sc2ccccc21` registered an IFI of 7.69%.

As for `c1cn2c(-c3ccc(N4CCOCC4)cc3)cnc2c(NCc2ccc3c(c2)OCO3)n1`, the IFI is 0%. The compound `Cc1ccc(-c2c[n+](-c3ccccc3)c3n2CCCS3)cc1` gave an IFI of 7.69%. `CCC(=O)N1CCc2cc(Br)cc(S(=O)(=O)N3CC(C)CC(C)C3)c21` (centres undefined) registered an IFI of 0%.

The record behind these values is ChEMBL document CHEMBL1156829.
